Results reported in PubChem BioAssay (NCI).
Where “and” joins values, the source holds several entries; their conditions need not be identical. Equal entries are not always repeated. This is part of a sample that, as a whole, favours compounds with a hit. Of some 79,000 tested, about 15% had one in any assay. Calls of active or inactive are those of the source. No stated cut-off is given here; in the data, active means growth inhibition above about 70%; inactive means the rest.

Experiment: NCI Yeast Anticancer Drug Screen. Data for the mlh1 rad18 strain (AID 175)
Settings: S. cerevisiae mlh1 rad18 strain growth inhibition, stronger effect = higher value; at 50.0 µM unless noted
Method in brief: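 Vehicle-treated cultures served as the reference for growth inhibition in a yeast strain carrying DNA damage repair alterations exposed to each compound.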

**Q.** For NCCCc1nonc1C(=O)O, which growth inhibition is on record?
**A.** The growth inhibition was -13.3% (inactive).

**Q.** With COC1=NS(=O)(=O)C2CCCCCCC2O1 (centres undefined) as the compound, how does the growth inhibition read?
**A.** The growth inhibition was -7.4% (inactive).

**Q.** For CC1CN=C(N(C(=O)Nc2ccccc2)C2CCCCC2)S1 (centres undefined), which growth inhibition is on record?
**A.** The growth inhibition was -20% (inactive).

**Q.** For COc1ccc(-n2c(N)c(C#N)[nH]c2=O)cc1, which growth inhibition is on record?
**A.** The growth inhibition was -21.3% (inactive).

**Q.** Which growth inhibition does the source give for NC(C=O)C(O)C(O)C(O)CO (centres undefined) here?
**A.** The growth inhibition was -6.9% (inactive).

**Q.** For Cc1cc(OC(=O)c2c(-c3c(Cl)cccc3Cl)noc2C)n(-c2ccc(NC(=O)c3c(-c4c(Cl)cccc4Cl)noc3C)cc2)n1, which growth inhibition is on record?
**A.** Its growth inhibition is 25.9% (inactive).

**Q.** With CC(=O)Oc1ccc(N2CC=C(c3ccccc3)CC2)cc1 as the compound, how does the growth inhibition read?
**A.** Its growth inhibition is -4.45% (inactive).

**Q.** Which growth inhibition does the source give for OC(c1ccc(OCc2ccccc2)cc1)c1ccccn1 (centres undefined) here?
**A.** The growth inhibition was -0.3% (inactive).

**Q.** Which growth inhibition does the source give for Cc1ccc(=O)[nH]n1 here?
**A.** The growth inhibition was 3.75% (inactive) and -20% (inactive).

**Q.** With CC12CC(O)C3C(CCC4CC(O)CCC43C)C1CCC2C(=O)CO (centres undefined) as the compound, how does the growth inhibition read?
**A.** The growth inhibition was 10.4% (inactive).

**Q.** Which growth inhibition does the source give for O=C(Nc1ccccc1)c1cc(S(=O)(=O)Nc2n[nH]c(=O)[nH]2)c(SSc2cc(Cl)c(C(=O)Nc3ccccc3)cc2S(=O)(=O)Nc2n[nH]c(=O)[nH]2)cc1Cl here?
**A.** Its growth inhibition is 25.4% (inactive).

**Q.** Which growth inhibition does the source give for S=C(S)Nc1cccc2ccccc12 here?
**A.** Its growth inhibition is -16.2% (inactive) and 14.3% (inactive).

**Q.** Which growth inhibition does the source give for CCCOC(=O)C1C(=O)CC(c2ccccc2)C1c1ccccc1 (centres undefined) here?
**A.** The growth inhibition was -0.4% (inactive).

**Q.** For O=C(Cc1ccc([N+](=O)[O-])cc1)Nc1cccc(O)c1, which growth inhibition is on record?
**A.** The growth inhibition was 14.8% (inactive).

**Q.** For C/C(=C\c1ccc(N(C)C)cc1)c1ccncc1, which growth inhibition is on record?
**A.** Its growth inhibition is 48.2% (inactive).

**Q.** With Nc1nc2cc(F)ccc2o1 as the compound, how does the growth inhibition read?
**A.** Its growth inhibition is -15.2% (inactive).

**Q.** With O=c1c2ccccc2c(=O)n2n1-c1cccc(c1)CSSCc1cccc-2c1 as the compound, how does the growth inhibition read?
**A.** Its growth inhibition is -12.8% (inactive).

**Q.** For ON=C1CCC(c2ccccc2)CC1 (centres undefined), which growth inhibition is on record?
**A.** Its growth inhibition is -9.6% (inactive).

**Q.** Which growth inhibition does the source give for O=C1c2ccccc2S(=O)(=O)c2c1cccc2[N+](=O)[O-] here?
**A.** Its growth inhibition is 15.7% (inactive).

**Q.** With CN(C)c1ccccc1C(=O)N/N=C\c1ccc(-c2ccccc2)cc1 as the compound, how does the growth inhibition read?
**A.** Its growth inhibition is 19.6% (inactive).

**Q.** Which growth inhibition does the source give for CCN(CC)c1ccc(/C=N/Nc2cc(C)nc3ccc(C4CCCCC4)cc23)cc1 here?
**A.** Its growth inhibition is 44.9% (inactive).

**Q.** For c1ccc(-c2cnoc2-c2ccccc2)cc1, which growth inhibition is on record?
**A.** Its growth inhibition is 8.3% (inactive).

**Q.** Which growth inhibition does the source give for COc1ccc(N2C(N)=C(C#N)C(C#N)(C#N)C2c2cccc([N+](=O)[O-])c2)cc1 (centres undefined) here?
**A.** Its growth inhibition is 79.7% (active).

**Q.** Which growth inhibition does the source give for CCSc1[nH]c(Nc2nc(-c3ccccc3)n(-c3ccccc3)n2)c(C(N)=O)c1C(N)=O here?
**A.** The growth inhibition was 7% (inactive).

**Q.** For C[N+]1(C2C=CCC(c3ccccc3)C2[N+](=O)[O-])CCCC1 (centres undefined), which growth inhibition is on record?
**A.** Its growth inhibition is 10.9% (inactive).

**Q.** With C=C(C)C(C)/C(C)=N/NC(N)=O (centres undefined) (tested in a mixture with another compound) as the compound, how does the growth inhibition read?
**A.** The growth inhibition was -15.8% (inactive).

**Q.** For Cc1nc2ccncc2[nH]1, which growth inhibition is on record?
**A.** The growth inhibition was -8.2% (inactive).

**Q.** Which growth inhibition does the source give for CCOC(=O)/C(Cc1ccc2ccccc2n1)=N/O here?
**A.** The growth inhibition was 6.25% (inactive).

**Q.** With c1ccc(C2Cc3ccccc3C2c2ccccc2)cc1 (centres undefined) as the compound, how does the growth inhibition read?
**A.** Its growth inhibition is -13.3% (inactive).

**Q.** For O=C1NC(=O)C(Cc2ccccc2)(c2cccnc2)N1 (centres undefined), which growth inhibition is on record?
**A.** The growth inhibition was -22.2% (inactive).

**Q.** For C=C1C(=O)O[C@@H]2C[C@@H](C)[C@@H]3C=CC(=O)[C@@]3(C)[C@@H](OC(=O)CCCC(=O)O[C@H]3[C@@H]4C(=C)C(=O)O[C@@H]4C[C@@H](C)[C@@H]4C=CC(=O)[C@]43C)[C@H]12, which growth inhibition is on record?
**A.** The growth inhibition was 34.9% (inactive).

**Q.** With ClC1CCC[N-]C1.ClC1CCC[N-]C1.[Cl][Pt+2][Cl] (centres undefined) as the compound, how does the growth inhibition read?
**A.** The growth inhibition was -3.55% (inactive).

**Q.** With CCOC(=O)Cc1ccc2ccccc2c1 as the compound, how does the growth inhibition read?
**A.** The growth inhibition was 7.5% (inactive).

**Q.** With CSc1ccc(Cl)cc1 as the compound, how does the growth inhibition read?
**A.** Its growth inhibition is 16.1% (inactive).

**Q.** For Cc1cc(Cl)ccc1N=C1NC(=O)C(CC(=O)Nc2ccc([N+](=O)[O-])cc2[N+](=O)[O-])S1 (centres undefined), which growth inhibition is on record?
**A.** Its growth inhibition is 33.1% (inactive).

**Q.** With OC1(C#CC#CC2(O)CCCCC2)CCCCC1 as the compound, how does the growth inhibition read?
**A.** The growth inhibition was 4.2% (inactive).

**Q.** Which growth inhibition does the source give for CCCCS(=O)/C=C\S(=O)CCCC (centres undefined) here?
**A.** The growth inhibition was 1.6% (inactive).

**Q.** With CC1=NN(C(=O)Nc2ccc(Cl)cc2)C(=O)C2CCC(=O)N12 (centres undefined) as the compound, how does the growth inhibition read?
**A.** The growth inhibition was 27% (inactive).

**Q.** For CC(=O)Nc1cc([N+](=O)[O-])cc([N+](=O)[O-])c1O, which growth inhibition is on record?
**A.** The growth inhibition was 7.2% (inactive).
